This is part of a sample that, as a whole, favours compounds with a hit. Of some 79,000 tested, about 15% had one in any assay. A number with no mark means an inactive call. Activity calls are given as the source filed them. No stated cut-off is given here; in the data, active means growth inhibition above about 70%; inactive means the rest.
Legend:
[1] = NCI Yeast Anticancer Drug Screen. Data for the rad50 strain (AID 155);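 further: 0% = growth of vehicle-only cultures of the same strain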; conditions: S. cerevisiae rad50 strain growth inhibition, hits give high values
Outline: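 Yeast carrying a defined DNA repair defect were exposed to test compounds, and growth was compared with vehicle-treated controls to give percent inhibition.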

[2] = NCI Yeast Anticancer Drug Screen. Data for the mec2-1 strain (AID 157); conditions: S. cerevisiae mec2-1 strain, hits give high values
Outline: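 Yeast mec2-1 mutant treated with compound. Readout: growth inhibition vs vehicle controls.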

[3] = NCI Yeast Anticancer Drug Screen. Data for the sgs1 mgt1 strain (AID 161);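 further: 0% = growth of cultures given vehicle only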; conditions: S. cerevisiae sgs1 mgt1 strain, hits give high values
Outline: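 Read-out: growth inhibition vs vehicle controls. Cells: mutant yeast strain deficient in DNA damage repair.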

[4] = NCI Yeast Anticancer Drug Screen. Data for the cln2 rad14 strain (AID 165);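 further: 0% = growth equal to vehicle treated cultures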; conditions: S. cerevisiae cln2 rad14 strain, hits give high values
Outline: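 cln2 rad14 yeast strain; compound exposure; growth inhibition read vs vehicle controls.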

[5] = NCI Yeast Anticancer Drug Screen. Data for the bub3 strain (AID 167); conditions: S. cerevisiae bub3 mutant strain, hits give high values
Outline: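 Compounds were applied to a genetically altered yeast strain carrying a cell-cycle control defect. Growth inhibition was scored against vehicle-treated controls.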

[6] = NCI Yeast Anticancer Drug Screen. Data for the mlh1 rad18 strain (AID 175); conditions: S. cerevisiae mlh1 rad18 strain growth inhibition, hits give high values
Outline: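 Yeast w/ defined DNA-repair lesions; compound exposure; growth vs vehicle controls → % inhibition.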

[7] = at 5.0 µM (retest, dose inferred, filed as 0.5)
[8] = at 50.0 µM (retest, dose inferred, filed as 5.0)

Row | Compound | growth inhibition [1, 7] | growth inhibition [1, 8] | growth inhibition ([1]; at 50.0 µM) | growth inhibition [2, 7] | growth inhibition [2, 8] | growth inhibition ([2]; at 50.0 µM) | growth inhibition [3, 7] | growth inhibition [3, 8] | growth inhibition ([3]; at 50.0 µM) | growth inhibition [4, 7] | growth inhibition [4, 8] | growth inhibition ([4]; at 50.0 µM) | growth inhibition [5, 7] | growth inhibition [5, 8] | growth inhibition ([5]; at 50.0 µM) | growth inhibition [6, 7] | growth inhibition [6, 8] | growth inhibition ([6]; at 50.0 µM)
1 | BrC(Br)([P+](c1ccccc1)(c1ccccc1)c1ccccc1)[P+](c1ccccc1)(c1ccccc1)c1ccccc1 | 18% | 73% (active) | 19.1% | 9% | 41% | 23.6% | 4% | 61% | 27.5% | 4% | 24% | 35.4% | 4% | 42% | 12.7% | 15% | 74% (active) | 78.2% (active)
2 | Nc1ccc(C(=O)N/C(=C\C=C\c2ccco2)c2nc3c4c(ccc3[nH]2)C(=O)c2ccccc2C4=O)cc1 | 23% | 75% (active) | 90.8% (active) | 1% | 28% | 62.1% | 3% | 35% | 74.8% (active) | 0% | 9% | 44.7% | 2% | 22% | 31.9% | 10% | 12% | 90.5% (active)
3 | NCc1cccc(O)c1O | 27% | 61% | 73.7% (active) | 22% | 41% | 81.1% (active) | 14% | 51% | 41.5% | 15% | 46% | 24.7% | 20% | 72% (active) | 53.6% | 28% | 44% | 24.9%
4 | O=C1OC2(CCN(Cc3ccccc3)CC2)C(=O)N1c1cccc(Cl)c1 | -1% | 35% | 79.5% (active) | -8% | 22% | 18.5% | 28% | 58% | 76.5% (active) | 60% | 52% | 40.8% | 14% | 81% (active) | 52.8% | 3% | 37% | 62.5%
5 | CN(C)c1ccc(/C=C(\C#N)c2cccc(Cl)c2)cc1 | 1% | -8% | 16.7% | -1% | 1% | 18% | 4% | 12% | 10.8% | -3% | -25% | 69.4% | 5% | 14% | 13.7% | -3% | -11% | -4.75%
6 | CCCC/C=C(/CCCCOCOCCOC)[Si](C)(C)C | -1% | -1% | -13.2% | -5% | -2% | -1.8% | -1% | 6% | 15.9% | 1% | -15% | 86.1% (active) | -3% | -9% | 11.7% | -8% | 4% | 30.8%
7 | Cc1ccc(/C=C2\CCCC(CN3CCCCC3)C2=O)cc1 (stereo not given) | 23% | 99% (active) | 75% (active) | 34% | 99% (active) | 83% (active) | 30% | 99% (active) | 87.8% (active) | 45% | 98% (active) | 73.3% (active) | 37% | 99% (active) | 89.3% (active) | 32% | 99% (active) | 90% (active)
8 | OC1CC2CCC(C1)N2CCCN1c2ccccc2Sc2ccc(Cl)cc21 (stereo not given) | 12% | 99% (active) | 99% (active) | 13% | 80% (active) | 97.2% (active) | -4% | 61% | 99.1% (active) | -23% | 74% (active) | 97.5% (active) | -20% | 97% (active) | 99.2% (active) | 10% | 97% (active) | 94.4% (active)
9 | O=C(COc1ccccc1)Oc1c(Cl)c(Cl)c(Cl)c(Cl)c1Cl | 23% | 94% (active) | 94% (active) | 28% | 97% (active) | 98% (active) | 34% | 98% (active) | 96% (active) | 10% | 97% (active) | 96% (active) | 11% | 96% (active) | 98.3% (active) | 23% | 97% (active) | 97.5% (active)
10 | CNCCN[C@@H]1c2cc3c(cc2[C@@H](c2cc(OC)c(O)c(OC)c2)[C@H]2C(=O)OC[C@@H]21)OCO3 | 96% (active) | 97% (active) | 78.8% (active) | 43% | 91% (active) | 65.3% | -24% | 75% (active) | 88.1% (active) | 3% | 42% | 82.4% (active) | -3% | 84% (active) | 87% (active) | 43% | 89% (active) | 87.8% (active)

Source: PubChem BioAssay (NCI)
